Measured values taken from the supplement of paper PMC7411054.
Counter-ions that a name gives are not always drawn.

Tests used:
Conditions in all cases: treatment time: 24 h
A549-ACTB-RAB5A [1] = assay: lowest phenotypically active concentration; higher = less potent
In short: (§1)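 Each of fifteen gene-edited A549, HepG2 and WPMY1 reporter lines, marked with BFP for segmentation and GFP and RFP/FusionRed, was treated in four wells at 0.3, 1, 3 or 9 µM for 24 h prior to live imaging. Normalisation of per-well live-cell features used solvent control wells. Deviation needed ≥3 of 4 wells beyond the 95th percentile of control Euclidean distances, and reproducibility needed a median replicate Pearson correlation above the 95th percentile of non-replicates. Both were required for phenotypic activity.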

A549-TUBA1B-RELA [2] = assay: as above
In short: as §1

WPMY1-GM130-SQSTM1 [3] = assay: as above
In short: as §1

A549-ACTB-RAB5A [4] = assay: phenotypically active (imaging signature differs from DMSO and reproducible) at any of 0.3-9 uM (binary (1 = active, 0 = inactive)); higher = active
In short: as §1

A549-CANX-COX4 = assay: as above
In short: as §1

A549-GM130-SQSTM1 [5] = assay: as above
In short: as §1

A549-TP53BP1-CLTA = assay: as above
In short: as §1

A549-TUBA1B-RELA [6] = assay: as above
In short: as §1

HepG2-ACTB-RAB5A [7] = assay: as above
In short: as §1

HepG2-CANX-COX4 = assay: as above
In short: as §1

HepG2-GM130-SQSTM1 = assay: as above
In short: as §1

HepG2-TP53BP1-CLTA = assay: as above
In short: as §1

HepG2-TUBA1B-RELA = assay: as above
In short: as §1

WPMY1-ACTB-RAB5A = assay: as above
In short: as §1

WPMY1-CANX-COX4 = assay: as above
In short: as §1

WPMY1-GM130-SQSTM1 [8] = assay: as above
In short: as §1

WPMY1-TP53BP1-CLTA = assay: as above
In short: as §1

WPMY1-TUBA1B-RELA = assay: as above
In short: as §1

A549-GM130-SQSTM1 [9] = assay: lowest phenotypically active concentration; higher = less potent
In short: as §1

HepG2-ACTB-RAB5A [10] = assay: as above
In short: as §1

| SMILES | lowest phenotypically active concentration (A549-ACTB-RAB5A [1]) | lowest phenotypically active concentration (A549-TUBA1B-RELA [2]) | lowest phenotypically active concentration (WPMY1-GM130-SQSTM1 [3]) | phenotypically active (A549-ACTB-RAB5A [4]) | phenotypically active (A549-CANX-COX4) | phenotypically active (A549-GM130-SQSTM1 [5]) | phenotypically active (A549-TP53BP1-CLTA) | phenotypically active (A549-TUBA1B-RELA [6]) | phenotypically active (HepG2-ACTB-RAB5A [7]) | phenotypically active (HepG2-CANX-COX4) | phenotypically active (HepG2-GM130-SQSTM1) | phenotypically active (HepG2-TP53BP1-CLTA) | phenotypically active (HepG2-TUBA1B-RELA) | phenotypically active (WPMY1-ACTB-RAB5A) | phenotypically active (WPMY1-CANX-COX4) | phenotypically active (WPMY1-GM130-SQSTM1 [8]) | phenotypically active (WPMY1-TP53BP1-CLTA) | phenotypically active (WPMY1-TUBA1B-RELA) | lowest phenotypically active concentration (A549-GM130-SQSTM1 [9]) | lowest phenotypically active concentration (HepG2-ACTB-RAB5A [10]) |
| --- | --- | --- | --- | --- | --- | --- | --- | --- | --- | --- | --- | --- | --- | --- | --- | --- | --- | --- | --- | --- |
| CC(C)C(=O)SCCCCCCC(=O)Nc1nc(-c2ccccc2)cs1 | 1 µM | 9 µM | 1 µM | 1 (active) | 1 (active) | 0 (inactive) | 0 (inactive) | 1 (active) | 0 (inactive) | 1 (active) | 0 (inactive) | 0 (inactive) | 0 (inactive) | 1 (active) | 1 (active) | 1 (active) | 1 (active) | 1 (active) | – | – |
| COc1c(Cl)cc2c([nH]c3cnccc32)c1NC(=O)c1cccnc1C [ML 120B dihydrochloride] | 9 µM | 9 µM | – | 1 (active) | 1 (active) | 1 (active) | 0 (inactive) | 1 (active) | 1 (active) | 1 (active) | 0 (inactive) | 1 (active) | 0 (inactive) | 0 (inactive) | 0 (inactive) | 0 (inactive) | 0 (inactive) | 0 (inactive) | 3 µM | 9 µM |
| CC1(C)O[C@@H]2C[C@H]3[C@@H]4C[C@H](F)C5=CC(=O)C=C[C@]5(C)[C@@]4(F)[C@@H](O)C[C@]3(C)[C@]2(C(=O)CO)O1 [fluocinolone acetonide] | ≤ 0.3 µM | ≤ 0.3 µM | – | 1 (active) | 1 (active) | 1 (active) | 1 (active) | 1 (active) | 0 (inactive) | 0 (inactive) | 0 (inactive) | 0 (inactive) | 0 (inactive) | 1 (active) | 0 (inactive) | 0 (inactive) | 0 (inactive) | 0 (inactive) | ≤ 0.3 µM | – |
| Cc1nnc(-c2ccc3occ(-c4ccc(S(C)=O)cc4)c3c2)o1 (centres undefined) | 9 µM | – | 9 µM | 1 (active) | 1 (active) | 1 (active) | 1 (active) | 0 (inactive) | 1 (active) | 1 (active) | 1 (active) | 0 (inactive) | 1 (active) | 1 (active) | 1 (active) | 1 (active) | 1 (active) | 0 (inactive) | 9 µM | 9 µM |
| CC/C(=C(/c1ccccc1)c1ccc(OCCN(C)C)cc1)c1ccccc1 [tamoxifen] | 3 µM | 3 µM | 9 µM | 1 (active) | 1 (active) | 1 (active) | 0 (inactive) | 1 (active) | 1 (active) | 0 (inactive) | 1 (active) | 1 (active) | 1 (active) | 1 (active) | 1 (active) | 1 (active) | 1 (active) | 1 (active) | 3 µM | 9 µM |
| OCc1cc(C(O)CNCCCCCCOCCCCc2ccccc2)ccc1O (centres undefined) [salmeterol] | 9 µM | 9 µM | 1 µM | 1 (active) | 1 (active) | 1 (active) | 0 (inactive) | 1 (active) | 1 (active) | 0 (inactive) | 1 (active) | 1 (active) | 1 (active) | 1 (active) | 1 (active) | 1 (active) | 1 (active) | 1 (active) | 9 µM | 9 µM |
| N#C/C(=C/c1ccc(O)c(O)c1)C(=O)NCCCCc1ccccc1 | 9 µM | 9 µM | 9 µM | 1 (active) | 1 (active) | 1 (active) | 0 (inactive) | 1 (active) | 1 (active) | 1 (active) | 1 (active) | 1 (active) | 0 (inactive) | 1 (active) | 1 (active) | 1 (active) | 1 (active) | 1 (active) | 9 µM | 9 µM |
| C=C1C(=O)O[C@@H]2[C@H]3O[C@]3(C)CCC=C(C)CC[C@@H]12 [Parthenolide] | 9 µM | 9 µM | 9 µM | 1 (active) | 1 (active) | 1 (active) | 0 (inactive) | 1 (active) | 1 (active) | 1 (active) | 1 (active) | 0 (inactive) | 0 (inactive) | 1 (active) | 1 (active) | 1 (active) | 0 (inactive) | 1 (active) | 9 µM | 9 µM |
| CC(C)(C)c1cc(C(=O)/C=C/c2ccc(C(=O)O)cc2)cc(C(C)(C)C)c1 | ≤ 0.3 µM | 1 µM | ≤ 0.3 µM | 1 (active) | 1 (active) | 1 (active) | 0 (inactive) | 1 (active) | 1 (active) | 1 (active) | 1 (active) | 1 (active) | 0 (inactive) | 1 (active) | 1 (active) | 1 (active) | 1 (active) | 1 (active) | 1 µM | ≤ 0.3 µM |
| CCCCc1oc2ccc(NS(C)(=O)=O)cc2c1C(=O)c1ccc(OCCCN(CCCC)CCCC)cc1 [dronedarone] | 3 µM | 3 µM | – | 1 (active) | 1 (active) | 1 (active) | 0 (inactive) | 1 (active) | 1 (active) | 0 (inactive) | 1 (active) | 1 (active) | 1 (active) | 1 (active) | 1 (active) | 0 (inactive) | 1 (active) | 1 (active) | 3 µM | 9 µM |
| CCCCOc1c(C(=O)c2c(F)cc(C)cc2F)cnc2[nH]ncc12 | ≤ 0.3 µM | ≤ 0.3 µM | – | 1 (active) | 1 (active) | 1 (active) | 0 (inactive) | 1 (active) | 1 (active) | 0 (inactive) | 1 (active) | 1 (active) | 1 (active) | 1 (active) | 1 (active) | 0 (inactive) | 0 (inactive) | 1 (active) | 1 µM | 3 µM |
| O=C1/C(=C\c2ccncc2)CCC/C1=C\c1ccncc1 | 3 µM | – | 3 µM | 1 (active) | 1 (active) | 1 (active) | 0 (inactive) | 0 (inactive) | 1 (active) | 1 (active) | 1 (active) | 1 (active) | 1 (active) | 1 (active) | 1 (active) | 1 (active) | 1 (active) | 1 (active) | 3 µM | 9 µM |
| CCn1c(=O)n([C@H]2CCCN(c3nccc(-c4cc5ccccc5o4)n3)C2)c2ccccc21 | 3 µM | 9 µM | – | 1 (active) | 1 (active) | 1 (active) | 1 (active) | 1 (active) | 0 (inactive) | 0 (inactive) | 0 (inactive) | 0 (inactive) | 0 (inactive) | 0 (inactive) | 1 (active) | 0 (inactive) | 0 (inactive) | 0 (inactive) | 3 µM | – |
| C[C@@H](Nc1ncnc2[nH]c(-c3ccc(O)cc3)cc12)c1ccccc1 [PKI 166 hydrochloride] | 3 µM | 3 µM | 3 µM | 1 (active) | 1 (active) | 1 (active) | 1 (active) | 1 (active) | 0 (inactive) | 1 (active) | 0 (inactive) | 1 (active) | 1 (active) | 1 (active) | 1 (active) | 1 (active) | 1 (active) | 1 (active) | 3 µM | – |
| COc1ccc(-c2cnc(-c3cccc4c3-c3ccccc3C4=O)o2)cc1 | ≤ 0.3 µM | ≤ 0.3 µM | ≤ 0.3 µM | 1 (active) | 1 (active) | 1 (active) | 1 (active) | 1 (active) | 0 (inactive) | 0 (inactive) | 0 (inactive) | 0 (inactive) | 0 (inactive) | 1 (active) | 1 (active) | 1 (active) | 1 (active) | 1 (active) | ≤ 0.3 µM | – |
| O=S(=O)(c1cccc2c(O)nccc12)N1CCCNCC1 [HA 1100 hydrochloride] | 3 µM | 9 µM | 9 µM | 1 (active) | 1 (active) | 0 (inactive) | 1 (active) | 1 (active) | 1 (active) | 1 (active) | 1 (active) | 1 (active) | 0 (inactive) | 1 (active) | 1 (active) | 1 (active) | 1 (active) | 1 (active) | – | 9 µM |
| C/C(=N/NC(=N)N)c1ccc(NC(=O)Nc2ccc(/C(C)=N/NC(=N)N)cc2)cc1 | 3 µM | 3 µM | 9 µM | 1 (active) | 1 (active) | 1 (active) | 0 (inactive) | 1 (active) | 1 (active) | 1 (active) | 1 (active) | 1 (active) | 1 (active) | 1 (active) | 1 (active) | 1 (active) | 0 (inactive) | 0 (inactive) | 9 µM | 3 µM |
| Nc1nccc(-c2ccc3noc(-c4ccc(Cl)cc4)c3c2)n1 [PIM-1 Inhibitor 2] | 3 µM | – | 9 µM | 1 (active) | 1 (active) | 1 (active) | 1 (active) | 0 (inactive) | 0 (inactive) | 0 (inactive) | 0 (inactive) | 1 (active) | 0 (inactive) | 1 (active) | 1 (active) | 1 (active) | 1 (active) | 1 (active) | 3 µM | – |
| C[C@@H]1C[C@H]2[C@@H]3CCC4=CC(=O)C=C[C@]4(C)[C@@]3(Cl)[C@@H](O)C[C@]2(C)[C@@]1(OC(=O)c1ccco1)C(=O)CCl [mometasone furoate] | ≤ 0.3 µM | ≤ 0.3 µM | 3 µM | 1 (active) | 1 (active) | 1 (active) | 1 (active) | 1 (active) | 0 (inactive) | 0 (inactive) | 0 (inactive) | 0 (inactive) | 0 (inactive) | 0 (inactive) | 0 (inactive) | 1 (active) | 0 (inactive) | 0 (inactive) | ≤ 0.3 µM | – |
| Cc1cccc(C)c1OCC(=O)N[C@@H](Cc1ccccc1)[C@@H](O)C[C@H](Cc1ccccc1)NC(=O)[C@H](C(C)C)N1CCCNC1=O [lopinavir] | 9 µM | – | – | 1 (active) | 1 (active) | 0 (inactive) | 0 (inactive) | 0 (inactive) | 1 (active) | 0 (inactive) | 0 (inactive) | 0 (inactive) | 1 (active) | 0 (inactive) | 1 (active) | 0 (inactive) | 0 (inactive) | 0 (inactive) | – | 9 µM |
| COc1cc2c(cc1NS(=O)(=O)c1ccc(Br)cc1C)n(C)c(=O)n2C | 3 µM | – | – | 1 (active) | 1 (active) | 0 (inactive) | 1 (active) | 0 (inactive) | 1 (active) | 1 (active) | 1 (active) | 0 (inactive) | 1 (active) | 0 (inactive) | 0 (inactive) | 0 (inactive) | 0 (inactive) | 0 (inactive) | – | 9 µM |
| CCCOc1ccc(CCc2nc3cc(-c4c(C)noc4C)ccc3n2CCN2CCOCC2)cc1 | 9 µM | – | – | 1 (active) | 1 (active) | 0 (inactive) | 0 (inactive) | 0 (inactive) | 1 (active) | 1 (active) | 0 (inactive) | 1 (active) | 0 (inactive) | 0 (inactive) | 0 (inactive) | 0 (inactive) | 0 (inactive) | 0 (inactive) | – | 9 µM |
